In assay [1] the test system is Staphylococcus aureus. Put plainly: Antibacterial activity against Staphylococcus aureus MRSA ATCC 43300 (CO-ADD:GP_020); MIC in CAMBH media using NBS plates, by Resazurin F(560/590). It is filed as functional. Particulars: Concentration 20 uM, ASSAY_TEST Inhibition of Bacterial Growth, detection method Resazurin, Fluorescence (ex560/em590), MEDIA CAMHB, plate type 384well, CORNING #3640, time 18 hr. In general terms: Alamar Blue is a resazurin reagent that responds to reducing activity.

Assay [2] concerns Acinetobacter baumannii. Description: Antibacterial activity against Acinetobacter baumannii ATCC 19606 (CO-ADD:GN_034); MIC in CAMBH media using NBS plates, by Resazurin F(560/590). It is filed as functional. The following applies: Concentration 20 uM, ASSAY_TEST Inhibition of Bacterial Growth, detection method Resazurin, Fluorescence (ex560/em590), MEDIA CAMHB, plate type 384well, CORNING #3640, time 18 hr.

Assay [3] has as its system Escherichia coli. Description: Antibacterial activity against Escherichia coli ATCC 25922 (CO-ADD:GN_001); MIC in CAMBH media using NBS plates, by Resazurin F(560/590). The assay is classed as functional. Particulars: Concentration 20 uM, ASSAY_TEST Inhibition of Bacterial Growth, detection method Resazurin, Fluorescence (ex560/em590), MEDIA CAMHB, plate type 384well, CORNING #3640, time 18 hr.

The subject of assay [4] is Klebsiella pneumoniae. Particulars: Concentration 20 uM; ASSAY_TEST Inhibition of Bacterial Growth; detection method Absorption (OD600); MEDIA CAMHB; plate type 384well; NBS; CORNING #3640; time 18 hr.
Assay [5] has as its system Candida albicans. Particulars: 20 µM.
The subject of assay [6] is Cryptococcus neoformans. Particulars: Concentration 20 uM; ASSAY_TEST Inhibition of Fungal Growth; detection method Resazurin; Absorption (OD600-OD570); plate type 384well; NBS; CORNING #3640.

Results on 25 compounds are retold here after ChEMBL document CHEMBL4296182, “CO-ADD screening of NIH NCI Diversity Set V”.

For part of these data: Results with a measured potency or affinity are listed apart.

In the case of `C#CCSc1nnnn1-c1ccc(Br)c(C)c1`, the Inhibition in assay [1] was 21.42%; in assay [2] it was 5.77%; in assay [3], 6.7%; in assay [4], 10.23%; in assay [5] it was 1.42%; in assay [6] it was -16.38%.
For the compound `O=C(Cn1ccc(=O)[nH]c1=O)Nc1ccc(C(=O)O)c(O)c1`, the Inhibition in assay [1] is 10.2%; in assay [2] it was -9.39%; in assay [3], 10.79%; in assay [4], 11.75%; in assay [5], -1.14%; in assay [6] it was -6.61%.
For the compound `CC1=NC(C)(C)CC2CCC(O)C12` (stereo not given), the Inhibition in assay [1] was 15.01%; in assay [2] it was -5.87%; in assay [3], 9.74%; in assay [4] it was 11.22%; in assay [5], 1.52%; in assay [6] it was -2.24%.
In the case of `Oc1ccc(Cl)nn1`, the Inhibition in assay [1] is 1.52%; in assay [2], -4.23%; in assay [3], 4.23%; in assay [4], 8.48%; in assay [5], 0.96%; in assay [6] it was 1.34%.
With `CCOC(=O)/C(C#N)=C/c1cccc(C)c1`, the Inhibition in assay [1] was 35.48%; in assay [2], 11.54%; in assay [3], 20.45%; in assay [4], 6.23%; in assay [5], 19.3%; in assay [6] it was -0.16%.
`O=C(O)c1cc(O)ccc1/N=N/c1ccccc1`: the Inhibition in assay [1] was 3.85%; in assay [2] it was -9.66%; in assay [3], 1.52%; in assay [4], 5.36%; in assay [5], 10.2%; in assay [6] it was -9.07%.
With `O=C(Nc1ccc(O)c(C(=O)O)c1)Oc1ccccc1`, the Inhibition in assay [1] is 5.63%; in assay [2], 12.9%; in assay [3], -6.34%; in assay [4], 11.35%; in assay [5] it was 5.9%; in assay [6], -2.46%.
Turning to `Cc1cc2cc3n(c2nn1)N=C(Cl)CC3`, the Inhibition in assay [1] is 10.12%; in assay [2], 6.88%; in assay [3], -0.69%; in assay [4], 18.79%; in assay [5] it was 2.37%; in assay [6] it was -3.5%.
For `Cc1[nH]c(=O)n(C(C)C)c(=O)c1Br`, the Inhibition in assay [1] is 12.85%; in assay [2], -11.08%; in assay [3], 12.66%; in assay [4], 5.3%; in assay [5], 0.37%; in assay [6] it was -6.73%.
For `O=C(Nc1nc2ccccc2s1)Nc1ccc([N+](=O)[O-])cc1Cl`, the Inhibition was 3.4% in assay [1]; 12.6% in assay [2]; -5.05% in assay [3]; 8.17% in assay [4]; 4.63% in assay [5]; -2.66% in assay [6].
Regarding `Nc1ccccc1Sc1cc(Cl)nnc1Cl`, the Inhibition in assay [1] was 10.59%; in assay [2] it was -10.6%; in assay [3], 6.4%; in assay [4], 13.76%; in assay [5] it was 6.84%; in assay [6], -6.72%.
As to `Cc1ccc2c(c1)C(=C(C#N)C#N)CCN2`, the Inhibition in assay [1] was 5.58%; in assay [2], 12.47%; in assay [3] it was 3.17%; in assay [4], 22.07%; in assay [5], 3.21%; in assay [6], -7.98%.
With `CCCOc1nc2c(c(=O)n(C)c(=O)n2C)n1C`, the Inhibition in assay [1] is 17.4%; in assay [2], 10%; in assay [3] it was 3.82%; in assay [4], -6.25%; in assay [5], 1.36%; in assay [6], -4.51%.
Regarding `CC1=NN(c2ccccc2)C(=O)C1/N=N/c1ccc(S(N)(=O)=O)cc1` (stereo not given), the Inhibition in assay [1] was -7.63%; in assay [2] it was 9.06%; in assay [3], 7.33%; in assay [4] it was 5.84%; in assay [5], 11.2%; in assay [6], -4.3%.
Take `Cc1c(Cc2ccccc2)[n+]([O-])c2ccccc2[n+]1[O-]`: the Inhibition in assay [1] is 19.3%; in assay [2], -9.71%; in assay [3], 20.29%; in assay [4] it was -6.69%; in assay [5], -1.35%; in assay [6] it was -12.82%.
Consider `COc1cc2c(cc1OC)C(/C=C/c1ccco1)=NCC2.O=S(=O)(O)O`, for which the Inhibition in assay [1] was 23.97%; in assay [2], 13.38%; in assay [3] it was 7.22%; in assay [4], 11.02%; in assay [5], -0.93%; in assay [6] it was -6.67%.
`Cn1cnc([N+](=O)[O-])c1N=C(N)N`: the Inhibition is -12.1% in assay [1]; -2.18% in assay [2]; 11.15% in assay [3]; 7.43% in assay [4]; -4.73% in assay [5]; 1.78% in assay [6].
With `c1cc2c3c(cccc3c1)NC1(CCC3(CC1)Nc1cccc4cccc(c14)N3)N2`, the Inhibition is 1.15% in assay [1]; 7% in assay [2]; 12.93% in assay [3]; 19.89% in assay [4]; 2.38% in assay [5]; -5.58% in assay [6].
As to `Nc1cc2c3c(cccc3c1)C(=O)N(CCN1CCCC1)C2=O`, the Inhibition was 23.19% in assay [1]; 9.76% in assay [2]; 2.48% in assay [3]; 19.29% in assay [4]; -1.62% in assay [5]; -3.61% in assay [6].
As to `CC1CCCC(CC(=O)O)(CC(=O)O)C1` (stereo not given), the Inhibition in assay [1] is -13.43%; in assay [2], 0.95%; in assay [3], -5.78%; in assay [4] it was 6.3%; in assay [5], 2.72%; in assay [6] it was -2.12%.
Regarding `COc1cc(O)c(C(=O)/C=C/c2ccccc2)c(OC)c1` [FLAVOKAWAIN B], the Inhibition is 9.23% in assay [1]; 7.33% in assay [2]; 2.45% in assay [3]; 12.32% in assay [4]; 6.59% in assay [5]; -7.74% in assay [6].
With `S=C(Nc1ccccc1)Nc1nccs1`, the Inhibition was -6.83% in assay [1]; 13.46% in assay [2]; -3.08% in assay [3]; 13.95% in assay [4]; 19.1% in assay [5]; 1.13% in assay [6].
Take `CN1CCc2ccccc2C1Cc1ccccc1NC(=O)c1sc2ccccc2c1Cl` (stereo not given): the Inhibition in assay [1] is 1.84%; in assay [2] it was -6.84%; in assay [3], 0.33%; in assay [4], 11.11%; in assay [5], 2.39%; in assay [6], -3.5%.
Regarding `Cn1c(=O)c2nc(CCCc3ccc([N+](=O)[O-])cc3)[nH]c2n(C)c1=O`, the Inhibition in assay [1] is 7.08%; in assay [2], -13.97%; in assay [3] it was 3.35%; in assay [4] it was 12.88%; in assay [5], 0.38%; in assay [6], -9.63%.
Take `Nc1nc2c[nH]c(N)nc-2n1`: the Inhibition in assay [1] was -4.21%; in assay [2], 2.13%; in assay [3], 5.84%; in assay [4] it was 7.49%; in assay [5] it was 3.2%; in assay [6] it was -2.1%.

One may read the Inhibition as the change of the read-out against control, counted positive when it falls.
